From PubChem
Marburg entry inh: inhibitors of Marburg virus binding or cell entry; Marburg virus pseudotyped entry inhibition, cell reporter; Potency, µM (titrated, usually from 37.8 µM), for inactives: at the top dose activity change, negative = inhibition, usual class: inhibitors; actives 1.8% (n = 300,000); AID 540276; calls by dose curve; tested in HEK293 cells; further: potency means the concentration at half of the fitted maximal effect
FMDV inh: blocks foot and mouth disease virus | actives 1.2% (n = 410,000) | Potency, µM (highest dose often 57.9 µM), inactives show at the highest dose activity change, negative = inhibition, usual class: inhibitors | FMDV antiviral cell-based qHTS | AID 1159524; calls by dose curve; tested in HEK293T cells; further: read-out not given here; potency means the concentration at half of the fitted maximal effect; nearly all actives have a fitted effect of over 45% in size
HCMV antiviral: blocks human cytomegalovirus replication; actives 4.5% (n = 410,000); activity change, negative = inhibition, % at 57.5 µM; AID 1259415; HFF cells, HCMV-luciferase reporter, 72 h; hits give low values; in the data active means activity change below about -60%; inconclusive means no clear call, values can overlap the other calls; inactive means above about -39%
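Screen run at 2 compound doses on HFFs infected with reporter HCMV, MOI 1 PFU/cell. Luciferase activity from cell lysates at 72 h post infection gave inhibition relative to buffer-only and Salinomycin wells.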
LASV entry inh: inhibitors of Lassa virus binding or cell entry | Lassa virus pseudotype entry inhibition, cell reporter | Potency, µM (doses to about 37.9 µM), for the others: at the highest dose activity change, negative = inhibition, usual class: inhibitors | actives 1.2% (n = 300,000); calls by dose curve; tested in HEK293 cells; further: potency means the concentration at half of the fitted maximal effect; nearly all actives have a fitted effect of over 50% in size
VACV Venus inh: inhibitors of vaccinia virus (Venus reporter). Vaccinia virus Venus reporter expression, fluorescence. Potency, µM (highest dose often 36.5 µM), for inactives: at the highest dose activity change, negative = inhibition, most hits filed as inhibitors. actives 0.46% (n = 330,000). AID 720580; calls by dose curve; tested in A549 cells; further: potency means the concentration at half of the fitted maximal effect; nearly all actives have a fitted effect of over 30% in size
VACV mCherry inh: vaccinia inhibition (mCherry reporter). Vaccinia virus mCherry reporter infection, fluorescence. Potency, µM (highest dose often 36.5 µM), inactives show at the highest dose activity change, negative = inhibition, usual class: inhibitors. actives 0.63% (n = 310,000); calls by dose curve; tested in A549 cells; further: potency means the concentration at half of the fitted maximal effect; nearly all actives have a fitted effect of over 35% in size
* = called active by the depositor; i = inactive; ? = inconclusive; . = not tested or not shown; + = active, no number; [ ] = remark or other dose. Compounds with a hit are over-represented: about 6.5% of the library has one in this group of screens. On the % scale 0 is the no-effect control and ±100 the full control effect.

SMILES	Marburg entry inh	FMDV inh	HCMV antiviral	LASV entry inh	VACV Venus inh	VACV mCherry inh
CCC(CC)C(=O)N(C)c1c(C)nc2c(OCCOc3ccc(F)cc3)cccn12	.	?	-92*	.	-21%	-3%
Cc1ccc2c(/C=C/c3ccc(N(C)C)cc3)ccnc2c1	.	.	.	.	25%	14%
O=C(N/N=C/c1ccc[nH]1)c1ccccc1OCc1ccc(F)cc1	11%[46.1 µM]	-22%	?	27%[46.1 µM]	10%	-17%
Cc1ccn2c(=S)[nH]nc2c1	.	-11%	-67*	.	0%	i
CC1(C)COC(/C=C/c2cccc([N+](=O)[O-])c2)=N1	?	25µM*	-95*	?	?	11µM*
NC(=O)C1CCN(c2ccc(S(=O)(=O)N3CCCCC3)cc2[N+](=O)[O-])CC1	-28%	-24%	23	-5%	-21%	-4%
COc1ccc(C(O)C2=CCCC2=O)cc1 (centres undefined)	6%[14.2 µM]	.	.	.	.	.
Oc1ccc(C=NNC(=S)Nc2cccnc2)nc1	?	27%	-69*	10µM*	-22%	-26%
CC(C)(C)OC(=O)C[C@H]1C/C=C\C[C@@H](CC(=O)NCCO)C(=O)N[C@H](Cc2ccccc2)COC1=O	.	-17%	-61*	.	-9%	-26%
C/C(=N/NC(=O)CNC(=O)C1COc2ccccc2O1)c1ccc2c(c1)OCCO2 (centres undefined)	1%[46.1 µM]	0%	-73*	-2%	-2%	0%
Cc1ccc(NC(=O)[C@H](NC(=O)[C@@H]2Cc3ccccc3CN2)c2ccccc2)c(C)c1	.	0%	-34	.	.	.
Cc1ccc(-n2ncc(C(=O)NCCCN3CCCCC3)c2C2CCN(C(=O)OC(C)(C)C)CC2)cc1	.	-19%	+	?	-14%	-15%
CCc1nnc(NC(=O)CCc2ccc(C)o2)s1	5%	0%	6	6%	.	.
CC1=NN(c2ccccc2)C(=O)/C1=C\c1cc(C)n(-c2ccccc2)c1C	19%	16%	?	4%	-1%	-14%
C/C(=N\NC(=O)C(c1ccccc1)c1ccccc1)c1ccc(O)cc1	.	-23%	22	.	.	.
Cc1nc2ccccc2nc1/C=C/c1ccc(N(C)C)cc1	.	.	.	.	20%	-11%
O=C(CCCOc1ccc(Cl)cc1Cl)Nc1ccncc1	-12%	.	-61*	2%	-28%	-10%
C/C(=N\NC(=O)c1cccc(Br)c1)c1ccccn1	4.5µM*	27%	-103*	?	?	?
CCCOC(=O)c1ccc(NC(=O)c2ccccc2[N+](=O)[O-])cc1	.	43%	-100*	.	.	.
CCOc1ccc2c(c1)C(C)=CC(C)(C)N2	.	0%	-17	.	-7%	-2%
Cc1ccccc1-c1nc(-c2ccccn2)no1	?	6.3µM*	-8	1.3µM*	9%	0%
CC1(C)CCC(=O)N2CC[C@H]3C[C@H](OC(=O)Nc4ccc(Br)cc4)C[C@@H]1[C@H]32	.	13%	-101*	.	?	-8%
Cc1cc(Sc2ncnc(N)c2[N+](=O)[O-])ncn1	?	20µM*	.	11µM*	-11%	i
COc1ccc2c(c1)CCC1C2CC[C@@]2(C)C(O)CCC12 (some centres undefined)	.	11%	.	.	10%	-2%
CCCC(=O)NC(c1ccccc1Cl)c1c(O)ccc2ccccc12 (centres undefined)	-8%	?	-16	?	-30%	?
SMILES	Marburg entry inh	FMDV inh	HCMV antiviral	LASV entry inh	VACV Venus inh	VACV mCherry inh
CCOc1ccc(C2CC(=O)c3c([nH]c(C(=O)OC4CCC(C)CC4)c3C)C2)cc1 (centres undefined)	2%[46.1 µM]	-18%	1	-5%[46.1 µM]	-6%	-5%
Cn1cnc(C(=O)NCc2ccc(CNC(=O)OC(C)(C)C)cc2)c1C(=O)NCc1ccc(CNC(=O)OC(C)(C)C)cc1	.	16µM*	?	.	?	?
Cc1cc(NCc2ccccn2)n2nc(C)c(-c3ccccc3)c2n1	10µM*	-7%	-83*	?	?	5.6µM*
O=C(Nc1ccc(NC(=S)NC(=O)c2ccco2)cc1)c1ccc(Br)cc1	.	-22%	-78*	.	-10%	i
COc1ccc2c3c(n(C)c2c1)[C@H](CO)N(C(=O)Cc1ccccc1)CC31CCN(C(=O)Cc2ccccc2)CC1	.	.	24	.	.	.
O=C(O)c1nn(CCOc2cccc(Cl)c2)c(=O)c2ccccc12	4%[46.1 µM]	-10%	81	2%[46.1 µM]	-14%	-3%
CCS(=O)(=O)Nc1c(C(=O)OC)[nH]c2ccccc12	-2%	2%	36	25%	.	.
Cc1oc2c(c(=O)c1C)C(=O)CC(c1ccccc1)C2 (centres undefined)	-20%	-28%	1	?	-13%	.
C=CCN1C[C@H](C(=O)N(CCCN(C)C)C(=O)NCC)C[C@@H]2c3cccc4[nH]cc(c34)C[C@H]21	.	-5%	.	.	.	.
CCCCC(=O)NC(c1ccc(N(C)C)cc1)c1ccc2cccnc2c1O (centres undefined)	?	10%	-102*	?	-27%	1.3µM*
O=C(N1CCCCC1)N1CCC[C@@H]1c1noc2ccccc12	.	.	-20	.	.	.
CCOC(=O)N1CCc2c(sc(NCc3cccs3)c2C(=O)Nc2ccc(OC)cc2OC)C1	.	?	-91*	?	-9%	-13%
CCc1cc(C(=O)N2CCCC(C(=O)c3cccc4ccccc34)C2)n(C)n1 (centres undefined)	?	?	-60*	.	-23%	-15%
COC(=O)[C@@H]1C[C@@H](NC(=O)c2ccc(C(F)(F)F)cc2)CN1Cc1cccc(O)c1	.	10%	.	.	1%	-2%
Cc1ccc(Nc2[nH]c(=O)c3ccccc3c2C(=O)c2ccccc2)cc1	.	6%	.	.	0%	-27%
C/C(=N\Nc1ccc([N+](=O)[O-])cc1)c1ccc(-n2nncc2C)cc1	?	-10%	-66*	?	?	?
CC(C)(C)n1cccc1/C=C1\C(=O)NC(=O)N(c2ccccc2)C1=O	0%	10%	8	4%	-9%	-10%
O=C(COc1ccc(S(=O)(=O)Nc2ccccc2)cc1)NCc1ccncc1	?	11%	?	2.6µM*	-16%	-3%
Cc1cccc(NC(=O)c2ccc(S(=O)(=O)N3CCCCC3)cc2)n1	.	-13%	15	.	-18%	-15%
O=P1(Oc2ccccc2)OCCCS1 (centres undefined)	.	35µM*	22	.	.	.
Cc1ccc2[nH]cc(C(O)c3c[nH]c4ccc(C)cc34)c2c1	.	.	.	.	-14%	-13%
CCOC(=O)c1c(NC(NC(=O)C(C)C)C(Cl)(Cl)Cl)sc2c1CCC2 (centres undefined)	11µM*	?	-4	?	-15%	-15%
CC(C)c1c(C(=O)N(C)Cc2cccc3ncccc23)cnn1-c1nccc(-c2ccccc2F)n1	.	13µM*	.	.	?	?
CC(=O)c1ccc(-n2ccc(=O)cc2)cc1	.	8%	.	.	.	.
